A selection: hits, their analogues and other compounds. The true share with any hit is near 4%.
Gli-Sufu block – Gli-Sufu pathway antagonists, primary screen, luciferase luminescence, Sufu-KO-LIGHT cells, uHTS; actives 0.74% (n = 340,000); AID 588413, 2011; inhibition, % at 5 µM; Sufu-KO-LIGHT fibroblasts, Gli luciferase reporter luminescence;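 active means inhibition above about 55%, limit read from the data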;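 further: 0% = DMSO-treated cells and 100% = wells with medium but no cells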
PAX8 inh HTS – inhibitors of PAX8-driven TPO luciferase reporter, primary screen, RMG-I cells, single concentration | inhibition, % at 12.6 µM | SteadyGlo, 24 h | actives 1.2% (n = 360,000) | AID 652154, 2013;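 active means mean replicate inhibition at least 60% with every replicate also reaching 60%; inconclusive means only one of the two criteria is met; inactive means mean below 60% and not all replicates reaching 60%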;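 further: luciferase light reporting Pax8 driven TPO promoter activity; plate controls were median of neutral control wells for no effect and mitoxantrone controls for full effect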
Beta apoptosis – inhibitors of cytokine-induced beta cell apoptosis, primary screen, luminescence; INS-1E cytokine-induced death, ATP luminescence, 48 h; percent of positive-control rescue, neutral wells zero; protection from apoptosis, % (no concentration beside the values); actives 0.8% (n = 300,000);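 active means Every replicate reaches about 75%, or at least half do and their mean reaches it too, limit read from the data; inconclusive means At least half of replicates reach the limit but their mean does not; inactive means Under half of replicates reach the limit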;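 further: 0% = cytokine-treated negative control wells and 100% = positive control rescue; higher means more ATP so stronger rescue from cytokine killing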
CSC inhib – cancer stem cell viability inhibitors, primary screen, luminescence; actives 1.1% (n = 300,000); cancer stem cell-like cells viability; inhibition, % at 7.5 µM; in the data active means inhibition above about 75%; inconclusive means no clear call, values can overlap the other calls; tested in HMLE shEcad cells
Shn3 inh set2 – reduction of Shn3 3'UTR firefly luciferase signal, primary screen, Schnurri-3 inhibitor project, cell-based, Clone20 osteoblasts, set 2 | Clone20 osteoblast Shn3 3'UTR firefly luciferase, 24 h | inhibition, % at 12.5 µM | actives 0.52% (n = 360,000) | AID 588674, 2011;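 active means mean inhibition of at least 75% with every replicate also reaching 75%; inconclusive means mean inhibition at least 75% but some replicate below; inactive means mean inhibition below 75%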;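 further: 0% = median of neutral control wells and 100% = pilot-screen positive control compound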
Mdm2 MdmX PPI – inhibitors of human Mdm2-MdmX association, primary screen, cell-based, luminescence, split luciferase, SaOS-2, uHTS; Protein Mdm4 (Homo sapiens) + E3 ubiquitin-protein ligase Mdm2 (Homo sapiens), …; SaOS-2 split-luciferase Mdm2/MdmX complementation; inhibition, % at 8 µM; actives 3% (n = 330,000); AID 485346, 2010;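 active means inhibition of at least 50% at 8 µM in the primary screen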
Mdm2 MdmX conf – Mdm2-MdmX complex disruptors, retested hits, confirmation, luminescence, single concentration. shares compounds with Mdm2 MdmX PPI. Mdm2-MdmX binding, luminescent assay. inhibition, % at 8 µM. actives 55% (n = 10,000). AID 489028, 2010; in the data active means inhibition above about 40%
Full FLuc ctr – full-length luciferase signal inhibition, confirmation, counter-screen for Mdm2/MdmX interaction inhibitor project, cell-based, single concentration, SaOS-2. shares compounds with Mdm2 MdmX PPI. SaOS-2 full-length luciferase counterscreen, luminescence. inhibition, % at 8 µM. actives 77% (n = 6,200). AID 504607, 2011;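 active means mean inhibition at 8 µM reaching about 37%, which flags the compound as non-specific, limit read from the data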;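 further: p53-null SaOS-2 cells with luciferase driven by a doxycycline-inducible promoter; compound on cells about two nights before reading with doxycycline added after day one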
An asterisk follows results filed as active; ? = inconclusive; . = no result given.

SMILES	Gli-Sufu block	PAX8 inh HTS	Beta apoptosis	CSC inhib	Shn3 inh set2	Mdm2 MdmX PPI	Mdm2 MdmX conf	others
CC(C)c1ccc2c(c1)CC[C@H]1[C@](C)(CN)CCC[C@]21C	17.4	-5.9	.	.	-3.9	.	.
Cc1nn(-c2ccccc2)c2nc(N)c(C#N)c(-c3ccc(O)c(O)c3)c12	28.9	6.3	-0.7	43.7	20.2	55.2*	23.1
C[C@H]1CCCCO[C@H](CN(C)S(=O)(=O)c2ccc(F)cc2)[C@@H](C)CN([C@@H](C)CO)C(=O)c2cc(NS(=O)(=O)c3cccs3)ccc2O1	.	40.0	.	.	.	.	.
CN(C)CCCNC(=O)C[C@@H]1CC[C@H]2[C@H](COc3ccc(NC(=O)c4ccccc4F)cc3C(=O)N2C)O1	.	-52.1	.	.	.	.	.
N=c1n(CCN2CCCCC2)c2ccccc2n1CC(O)COc1ccccc1 (stereo unspecified)	19.4	.	7.9	8.4	76.5	61.2*	37.8	Full FLuc ctr=80.5*
CC(C)NC(=O)Nc1cccc2c1O[C@@H](CN(C)Cc1ccccc1)[C@@H](C)CN([C@H](C)CO)C2=O	.	5.8	.	.	.	.	.
CCCNC(=O)[C@@H]1[C@@H](CO)[C@@H]2Cn3c(ccc(-c4cccc(F)c4)c3=O)[C@H]1N2CCC	.	-3.3	.	.	.	.	.
C[C@@H]1CN([C@H](C)CO)C(=O)c2cc(C#C[C@@H](C)O)cnc2O[C@H]1CN(C)C(=O)Cc1ccncc1	.	-2.6	.	.	.	.	.
COc1ccc(CN(C)C[C@@H]2Oc3c(NC(=O)C4CCOCC4)cccc3C(=O)N([C@@H](C)CO)C[C@H]2C)cc1	.	-13.2	.	.	.	.	.
CCN1C(=O)c2cccc3c(S(=O)(=O)Nc4nc(C)cs4)ccc1c23	-57.8	.	-7.1	6.0	-21.2	72.6*	20.4
COc1ccc2[nH]c3c4c(ccc3c2c1)C(=O)C=CC4=O	37.5	57.7	.	.	95.6*	74.9*	80.2*	Full FLuc ctr=1.5
O=C(CSc1nc(-c2ccccc2)c(-c2ccccc2)[nH]1)NCc1ccco1	-0.7	.	-5.2	56.3	3.3	53.4*	55.8*	Full FLuc ctr=73.2*
CC(C)(C)NC(=O)CC1C[C@H](C(=O)N2CCCCC2)[C@@]2(CCc3ccccc3)c3[nH]c4ccccc4c3CCN2C1=O (stereo partly specified)	-1.7	1.0	-7.2	1.5	-7.2	61.9*	49.7*	Full FLuc ctr=70.0*
C=CC(=O)Nc1cccc(Oc2cc(Cl)nc3[nH]ccc23)c1	-13.3	?	-6.2	.	12.5	80.4*	71.7*	Full FLuc ctr=42.4*
Cc1cc(N/N=C/c2ccccc2[N+](=O)[O-])nc(-n2nc(C)cc2C)n1	-7.7	20.6	127.8*	54.1	80.2	53.3*	36.6	Full FLuc ctr=43.2*
Cc1ccc(C(=O)Cc2ccccc2)c(O)c1	-22.9	-57.7	.	.	-43.5	.	.
Cc1noc(C)c1NC(=O)Nc1ccc2c(c1)C(=O)N([C@@H](C)CO)C[C@@H](C)[C@H](CN(C)S(=O)(=O)c1cn(C)cn1)OCCCC[C@@H](C)O2	.	0.7	.	.	.	.	.
C[C@@H]1CN([C@H](C)CO)C(=O)Cc2cc(NC(=O)CCC(F)(F)F)ccc2O[C@H]1CN(C)S(=O)(=O)c1ccc(F)cc1	.	4.7	.	.	.	.	.
COc1ccc(/C=C/C(=O)Oc2ccc(C)c(C)c2)cc1OC	-9.6	-11.1	-6.4	-5.9	9.3	3.9	.
CC1=CC(C)(C)Nc2ccc(OC(=O)c3cccnc3)cc21	5.0	30.1	-6.3	24.6	49.3	21.7	.
COc1ccc(-c2cncnc2-c2ccc(OC)cc2O)cc1	-7.7	-19.9	-22.5	-9.7	0.5	62.5*	62.2*	Full FLuc ctr=27.2

Screening data: PubChem, several laboratories
